TTR transcr act: TTR transcription activation, primary screen; SH-SY5Y TTR promoter Gaussia luciferase, luminescence; 100% = recombinant luciferase protein wells; AID 1117267; 92,000 compounds, 1.3% hits; activation, % at 16.7 µM;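 active means activation above the mean of all tested compounds plus 3 SD, cut at about 9.5% in these data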;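 further: cells exposed to compounds for one day before reading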
TTR inh HuH7: HuH7 TTR transcription inhibition, counter-screen; shares compounds with TTR transcr act; HuH7 TTR promoter-Gaussia luciferase reporter, luminescence; inhibition, % at 16.7 µM; 1,100 compounds, 4% hits; AID 1117279;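 active means average inhibition above the solvent-only control wells' mean plus 3 SD, cut at about 15% in these data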;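 further: inhibitors lower well luminescence so higher value means more inhibition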
TTR up confirm: confirmation of human transthyretin transcription activators; shares compounds with TTR transcr act; activation, % at 16.7 µM; 1,100 tested, under 10 active; SHSY5Y TTR promoter Gaussia luciferase, luminescence; 100% = purified Lucia enzyme wells, no cells;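 active means mean activation above a set limit taken from the earlier primary screen, cut at about 11% in these data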
A number is an active result; 0 = inactive. Many of the other results were omitted from the sample, so hits are more common in it than they were.

SMILES	TTR transcr act	others
C=CC[C@@H](CC(=O)NCCO)C(=O)N[C@@H](COC(=O)[C@@H](CC=C)CC(=O)OC(C)(C)C)Cc1ccccc1	0
O=C(c1cc(-c2ccccc2)nn1CC1CC(c2cccnc2)=NO1)N1CCOCC1 (stereo unspecified)	0
COC(=O)c1cc(-c2ccc(F)cc2OCc2ccccc2)c(=O)n2c1CCC2	0
O=C(c1ccc(F)cc1)C1CCN(c2ncnc3sccc23)CC1	0
CC1(c2ccccc2)NC(=O)N(CC(=O)Nc2ccc3c(c2)OCO3)C1=O (stereo unspecified)	0
Cc1ccccc1CN1CCCCC(NC(=O)c2c(F)cccc2F)C1=O (stereo unspecified)	0
CCCCn1nc2cc(C(=O)N[C@H](C)C3CCCCC3)ccc2c1OCC	11.5	TTR inh HuH7=0;TTR up confirm=0
Cc1ccc(NC(=O)OC2CC3CC2[C@H]2CCCCN2C3)cc1 (stereo partly specified)	0
O=C(Cc1cccs1)NC1CCCCN(Cc2ccc(Cl)cc2)C1=O (stereo unspecified)	0
O=C(Cc1ccccc1)NC1CCCc2c1cnn2-c1ccc(F)cc1F (stereo unspecified)	0
FC(F)(F)c1ccccc1-n1c(-c2cnccn2)n[nH]c1=S	0
CCCCCC(=O)NC1CCCCN(Cc2ccc(Cl)cc2)C1=O (stereo unspecified)	0
CCNc1nc(NC(C)CC)nc(Oc2ccc(OCC)nn2)n1 (stereo unspecified)	13	TTR inh HuH7=0;TTR up confirm=0
CCCNC(=O)N(C)C[C@@H]1Oc2cc(Br)ccc2S(=O)(=O)N([C@@H](C)CO)C[C@H]1C	0
Cc1ccc(C(=O)Nc2cccc(-c3nc4ncccc4o3)c2)cc1	0
CCOC(=O)C1(Cc2ccc(OC)cc2)CCN(C(=O)C2CCCO2)CC1 (stereo unspecified)	0
Cc1cn(S(=O)(=O)c2ccc(Cl)cc2)c(C)n1	0
CCOC(=O)[C@]12CCCC3=C1N(CCC3)C(=O)[C@@H](CC(=O)NCc1cccc(C(F)(F)F)c1)C2	0
[O-]/C(=C(\C(=S)Nc1ccc(SC(F)F)cc1)[n+]1ccccc1)c1cc(Cl)ccc1Cl	22.3	TTR inh HuH7=20.5;TTR up confirm=0
CN1CCC(N[C@@H](Cc2c[nH]c3ccccc23)C(=O)NCCCc2ccccc2)(C(=O)NCCc2c[nH]c3ccccc23)CC1	0
Cc1nc(-c2ccc(Cl)cc2)sc1C(=O)NNC(=O)C(C)C	0
Cc1cnc(C(=O)OCC(=O)N(CC(C)C)C2CCS(=O)(=O)C2)cn1 (stereo unspecified)	0
NC(=NCCc1ccc(Cl)cc1)NS(=O)(=O)c1ccccc1	0
Cc1cccc(Cn2cc(COC(=O)N(C)Cc3ccccc3)nn2)c1	0
Cc1ccc(S(=O)(=O)n2c(N)nc3cc(C)c(C)cc32)cc1	0
SMILES	TTR transcr act	others
Cc1onc(C(=O)N2CCN(C(c3ccc(Cl)cc3)c3ccc(Cl)cc3)CC2)c1[N+](=O)[O-]	0
Cc1ccccc1-c1cc(C(=O)NCc2ccco2)n(CC2CC(c3cccnc3)=NO2)n1 (stereo unspecified)	0
C[C@H]1CN([C@@H](C)CO)S(=O)(=O)c2ccc(Br)cc2O[C@H]1CN(C)C(=O)Cc1ccccc1	0
COC(=O)c1ccc(NC(=O)CCN2CCCCC2)cc1	10	TTR inh HuH7=0;TTR up confirm=0
O=C(Nc1ccc(C(F)(F)F)cc1)OC1CC2CC1[C@H]1CCCCN1C2 (stereo partly specified)	0
COc1ccccc1C(=O)Nc1cccc(SC)c1	0
COc1cc(-c2n[nH]c(=S)n2-c2ccccc2C(F)(F)F)cc(OC)c1OC	9.9	TTR inh HuH7=0;TTR up confirm=0
CN(C)CCNc1ccc(CO)c2oc3ccc(O)cc3c(=O)c12	16	TTR inh HuH7=0;TTR up confirm=13
O=C(NCc1ccco1)O[C@H]1CC[C@@]23CCCN2C(=O)CCC[C@H]3C1	0
COc1cccc(C(=O)OCC(=O)N2CCc3ccccc32)c1OC	11.7	TTR inh HuH7=0;TTR up confirm=0
O=C(Cc1ccc(Nc2nc3ccc(Br)cc3[nH]2)cc1)NCCc1cccs1	0
COc1ccc(CNc2ncc(-c3ccccc3)n2C)c(OC)c1OC	11	TTR inh HuH7=0;TTR up confirm=0
CC(C)NC(=O)N(C)C[C@@H]1Oc2cc(Br)ccc2S(=O)(=O)N([C@@H](C)CO)C[C@H]1C	0
COc1ccccc1CC(NC(C)=O)C(=O)NC1CCN(C(=O)c2ccc([N+](=O)[O-])cc2)CC1 (stereo unspecified)	13	TTR inh HuH7=0;TTR up confirm=0
Nc1c(C(=O)N2CCN(CCc3ccccc3)CC2)cnn1-c1ccccc1	0
COc1ccc(/C=C/c2nnc(NC(=O)COc3cccc(C)c3)s2)cc1	0
CCOC(=O)C1=C[C@@H](C(C)C)N(S(=O)(=O)c2ccc([N+](=O)[O-])cc2)[C@H]1c1ccccc1	0
C[C@H]1C(c2ccccc2F)O[C@]2(C[C@H](O)c3ccccc3O2)C[C@@H]1O (stereo partly specified)	0
